From PubChem BioAssay AID1778 (Sanford-Burnham Center for Chemical Genomics, 2009)
The whole screen tested about 290,000 compounds, of which about 260 (0.09%) were called active. The sample holds actives, similar compounds and a random draw of the others, so the mix is not that of the screen. Rule as the data show it: active = inhibition above about 50%; inactive = the rest. Entries with a potency or affinity are not part of this list.

What follows are compounds tested against Kappa-type opioid receptor (Homo sapiens) (UniProt P41145) (assay: KOR antagonists, beta-arrestin recruitment, cell-based, luminescence, uHTS (AID 1778)). Conditions: antagonist mode, stronger effect = higher value; at 10 µM unless noted.
Chain of Kappa-type opioid receptor (Homo sapiens) (P41145 whole entry, looked up): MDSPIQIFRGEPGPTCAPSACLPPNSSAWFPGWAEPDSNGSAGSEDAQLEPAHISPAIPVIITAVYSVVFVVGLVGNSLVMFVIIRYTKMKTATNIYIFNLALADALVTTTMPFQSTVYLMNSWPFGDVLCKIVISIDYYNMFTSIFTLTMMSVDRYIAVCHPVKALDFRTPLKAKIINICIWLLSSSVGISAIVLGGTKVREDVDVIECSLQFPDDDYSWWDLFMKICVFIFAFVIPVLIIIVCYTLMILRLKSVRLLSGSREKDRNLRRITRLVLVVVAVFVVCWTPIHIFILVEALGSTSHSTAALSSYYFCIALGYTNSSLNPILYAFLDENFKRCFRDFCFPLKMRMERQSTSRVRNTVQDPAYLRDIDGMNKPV

**Q.** How did the inhibition turn out when CN1CCN(C(=O)c2ccc(COc3ccc(Cl)cc3Cl)cc2)CC1 was run?
**A.** The inhibition was -29.5% (inactive).

**Q.** O=C(N/N=C(\c1ccccc1)c1cccnc1)c1cc(O)ccc1O was tested. Which inhibition did it give?
**A.** The inhibition was -0.3% (inactive).

**Q.** For Cc1ccc(C(=O)O)cc1-n1c(=O)n(Cc2ccccc2)c(=O)c2[nH]cnc21, which inhibition is on record?
**A.** The inhibition was -9.2% (inactive).

**Q.** How did the inhibition turn out when Nc1ccc(N=Nc2ccccc2)c2cccnc12 was run?
**A.** The inhibition was -4.3% (inactive).

**Q.** Cc1cc(=S)nc(-c2ccccn2)[nH]1 was tested. Which inhibition did it give?
**A.** The inhibition was -17.8% (inactive).

**Q.** Which inhibition does the source give for CCCOc1cccc(-c2cc(C(=O)NN)c3ccccc3n2)c1 here?
**A.** The inhibition was -44.7% (inactive).

**Q.** For CC1(C)CC(=O)C(/C=N/c2ncccc2C(=O)O)=C(O)C1, which inhibition is on record?
**A.** The inhibition was -24.7% (inactive).

**Q.** O=Cc1s/c(=N\S(=O)(=O)c2ccccc2)n(CCCCl)c1Cl was tested. Which inhibition did it give?
**A.** Its inhibition is -16.2% (inactive).

**Q.** With COC(=O)c1sccc1S(=O)(=O)Nc1ccc(Cl)cc1 as the compound, how does the inhibition read?
**A.** Its inhibition is 23.4% (inactive).

**Q.** How did the inhibition turn out when O=C(CCCCCN1C(=O)c2ccccc2C1=O)Oc1ccc2c3c(c(=O)oc2c1)CCC3 was run?
**A.** Its inhibition is -61.9% (inactive).

**Q.** With COc1ccc(S(=O)(=O)N2CCN(c3ccccn3)CC2)cc1[N+](=O)[O-] as the compound, how does the inhibition read?
**A.** The inhibition was 5.2% (inactive).

**Q.** How did the inhibition turn out when Cc1c(C(C)(C)C)s/c(=N/S(=O)(=O)c2ccccc2)n1C was run?
**A.** The inhibition was 1.7% (inactive).

**Q.** CCN(c1ccccc1)S(=O)(=O)c1ccc(NC(=O)c2nc(S(C)(=O)=O)ncc2Cl)cc1 was tested. Which inhibition did it give?
**A.** The inhibition was 38.4% (inactive).

**Q.** Which inhibition does the source give for Cc1ccc2oc(Nc3nc(C)cc(C)n3)nc2c1 here?
**A.** The inhibition was 12.4% (inactive).

**Q.** For COc1ccc(C(=O)NC2CC3CCCC(C2)N3Cc2ccccc2)cc1 (stereo unspecified), which inhibition is on record?
**A.** The inhibition was 26.9% (inactive).

**Q.** How did the inhibition turn out when CCCNC(=O)COc1cccc(C(=O)NCc2ccccc2)c1 was run?
**A.** The inhibition was 16.7% (inactive).

**Q.** With Cc1ccc(-n2[nH]c(C)c(/C=N/c3cccc(C)n3)c2=O)cc1 as the compound, how does the inhibition read?
**A.** Its inhibition is 21.8% (inactive).

**Q.** Which inhibition does the source give for C/C(=N\NC(=O)c1cccc(Br)c1)c1cccnc1 here?
**A.** The inhibition was -7.4% (inactive).

**Q.** CCN(CC)S(=O)(=O)c1ccc(C(=O)NCC(=O)N/N=C/c2ccccc2OC)cc1 was tested. Which inhibition did it give?
**A.** The inhibition was -11.7% (inactive).

**Q.** With Cc1nc(-c2noc(-c3ccc(Cl)cc3)n2)c(C(F)(F)F)o1 as the compound, how does the inhibition read?
**A.** The inhibition was 31.9% (inactive).

**Q.** Cc1ccc(C(=O)CC(=O)c2ccccc2)cc1 was tested. Which inhibition did it give?
**A.** Its inhibition is -30.1% [at 20 µM] (inactive).

**Q.** How did the inhibition turn out when O=C(c1ccc(CNS(=O)(=O)c2ccc(Br)cc2)cc1)N1CCCCCC1 was run?
**A.** The inhibition was -30.5% (inactive).

**Q.** For Cc1csc(NC(=O)Nc2cccc(Cl)c2)n1, which inhibition is on record?
**A.** The inhibition was -9.6% (inactive).

**Q.** COc1ccc(CNC(=O)C2CCC(=O)N(CCCN3CCCC3=O)C2)c(OC)c1 (stereo unspecified) was tested. Which inhibition did it give?
**A.** The inhibition was -21.5% (inactive).

**Q.** Which inhibition does the source give for C[C@@H]1CCC[C@]2(O[C@H](CCO)C[C@H](O)[C@H]2O)O1 here?
**A.** The inhibition was 47.9% (inactive).

**Q.** CN(C)S(=O)(=O)c1cccc(C(=O)Nc2cc(Cl)ccc2O)c1 was tested. Which inhibition did it give?
**A.** The inhibition was -1.5% (inactive).

**Q.** With CCOc1ccc2nc(NC(=O)c3cnc(C)cn3)sc2c1 as the compound, how does the inhibition read?
**A.** The inhibition was 54.4% (inactive).

**Q.** With COc1ccc(-c2cc(C(=O)N/N=C/c3cccnc3)c3cc(C)cc(C)c3n2)cc1 as the compound, how does the inhibition read?
**A.** Its inhibition is 1.8% (inactive).

**Q.** For CCN=c1scc(-c2ccc3c(c2)NC(=O)CO3)n1N=C1CCCC1, which inhibition is on record?
**A.** The inhibition was 15.3% (inactive).

**Q.** CCOC(=O)C1CCN(C(=O)c2ccccc2CCc2ccccc2)CC1 was tested. Which inhibition did it give?
**A.** Its inhibition is 12.9% (inactive).

**Q.** CS(=O)(=O)c1ccc2nc(NC(=O)c3ccc(Cl)cc3)sc2c1 was tested. Which inhibition did it give?
**A.** Its inhibition is -55% [at 20 µM] (inactive).

**Q.** For CC(=O)N1CCc2cc(S(=O)(=O)NC(Cc3ccccc3)C(=O)NCCN3CCCCC3C)ccc21 (stereo unspecified), which inhibition is on record?
**A.** The inhibition was 15% (inactive).

**Q.** Which inhibition does the source give for CN(Cc1ccccc1)c1ccc(C(CC(N)=O)NC(=O)c2ccccc2)cc1[N+](=O)[O-] (stereo unspecified) here?
**A.** The inhibition was -1.2% [at 20 µM] (inactive).

**Q.** Which inhibition does the source give for Cc1ccc(NC(=O)Cn2cc(S(=O)(=O)c3ccc(F)cc3)c(=O)c3cc(F)ccc32)cc1 here?
**A.** The inhibition was -36.8% (inactive).

**Q.** With CCOC(=O)N1CCN(C(=O)Nc2sc3nc4n(c(=O)c3c2C)CCC(C)CC4)CC1 (stereo unspecified) as the compound, how does the inhibition read?
**A.** Its inhibition is -7.4% (inactive).

**Q.** Which inhibition does the source give for NS(=O)(=O)c1ccc(Nc2ccc([N+](=O)[O-])c3nonc23)cc1 here?
**A.** The inhibition was -10.8% (inactive).

**Q.** With COc1ccc(C(=O)N/N=C(\C)c2ccccn2)cc1OC as the compound, how does the inhibition read?
**A.** Its inhibition is 95% (active).

**Q.** For Nc1c2c(nc3sc4c(c13)CCCCC4)CCCCC2, which inhibition is on record?
**A.** The inhibition was -28.2% (inactive).

**Q.** For CC1=NN(c2ccc(C)cc2)C(=O)/C1=C\C=C\c1ccccc1, which inhibition is on record?
**A.** Its inhibition is -74.7% (inactive).

**Q.** Cc1cccc(NC(=O)COC(=O)c2ccccc2SCC(=O)N2CCCC2)c1 was tested. Which inhibition did it give?
**A.** Its inhibition is 30.1% (inactive).

**Q.** With COc1ccc(N2CCN(C(=O)C(=O)c3c(C)n(C)c4ccccc34)CC2)cc1 as the compound, how does the inhibition read?
**A.** Its inhibition is -32.2% (inactive).

**Q.** For Oc1[nH]c2ccccc2c1C=Nc1ccc2c(c1)OCCO2, which inhibition is on record?
**A.** Its inhibition is 0.8% (inactive).

**Q.** With NC(=S)c1ncc(C(F)(F)F)cc1Cl as the compound, how does the inhibition read?
**A.** The inhibition was -11.8% (inactive).

**Q.** How did the inhibition turn out when CN(C)S(=O)(=O)c1cccc(N=C2SCCN2Cc2ccccc2)c1 was run?
**A.** The inhibition was -13.6% (inactive).

**Q.** With CC(=O)Nc1ccc(S(=O)(=O)Nc2cccc3cccnc23)cc1 as the compound, how does the inhibition read?
**A.** Its inhibition is -32.6% (inactive).

**Q.** With C/C(=N\Nc1nc2ccccc2[nH]1)c1ccc(Cl)s1 as the compound, how does the inhibition read?
**A.** Its inhibition is 20.9% (inactive).

**Q.** Which inhibition does the source give for C/C(=N\NC(=O)C(c1ccccc1)c1ccccc1)c1ccc(O)cc1 here?
**A.** The inhibition was -26.8% [at 20 µM] (inactive).

**Q.** For Cc1c(NS(=O)(=O)c2cccs2)cccc1-c1nc2cccnc2s1, which inhibition is on record?
**A.** The inhibition was 6.3% (inactive).

**Q.** COc1ccc(NC(=O)c2ccccc2)cc1NS(=O)(=O)c1ccc(F)cc1 was tested. Which inhibition did it give?
**A.** Its inhibition is -5% (inactive).

**Q.** Which inhibition does the source give for O=C(Cn1cnc2c(cnn2-c2ccccc2)c1=O)N1CCCc2ccccc21 here?
**A.** Its inhibition is -16.3% (inactive).

**Q.** Which inhibition does the source give for CCOC(=O)c1[nH]c(C)c(C(=O)OCc2c(C)noc2C)c1C here?
**A.** The inhibition was -46% (inactive).

**Q.** For CC(=O)O[C@@H]1[C@H]2[C@@H](C[C@@H](C)[C@@H]3C=CC(=O)[C@@]13C)OC(=O)[C@@H]2C, which inhibition is on record?
**A.** The inhibition was 23.9% (inactive).

**Q.** How did the inhibition turn out when CSc1ccc(NC(=O)NCCCN2CCC(Cc3ccccc3)CC2)cc1 was run?
**A.** Its inhibition is -20.9% (inactive).

**Q.** For CCOC(=O)c1c(C)[nH]c(C)c1C(=O)CSc1nc2ccccc2c(=O)n1-c1ccc(Cl)cc1, which inhibition is on record?
**A.** Its inhibition is -15.4% (inactive).

**Q.** With S=c1sc2c(N3CCN(Cc4ccccc4)CC3)ncnc2n1-c1ccccc1 as the compound, how does the inhibition read?
**A.** The inhibition was -18% (inactive).

**Q.** Cc1ccc(-c2onc(C)c2C)cc1S(=O)(=O)N1CC(C)Oc2ccccc21 (stereo unspecified) was tested. Which inhibition did it give?
**A.** Its inhibition is -11.7% (inactive).
